Bioassay records from PubChem BioAssay.
Only some compounds are listed: those with a hit (about 8.1% of all), similar ones and a draw of the others.
KB-V1 cytotox: kills drug-selected multidrug resistant KB-V1 cells; Potency, µM (highest dose often 46.1 µM), most hits filed as cytotoxic; 3.4% of 400,000 active; KB-V1 MDR cells viability, CellTiter-Glo, 72 h; AID 1347076; also: % is scaled to controls: 0 for no effect and ±100 for the full control effect; nearly all actives have a fitted effect of over 60% in size
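Drug-selected KB-V1 cells, grown in DMEM lacking phenol red with 10% FBS, receive compound titrations; after three days at 37 degrees C, surviving cell ATP is quantified by CellTiter-Glo luminescence and responses normalized and curve-fitted.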
KB-3-1 tox: kills parental KB-3-1 adenocarcinoma cells | KB-3-1 viability, CellTiter-Glo ATP luminescence, 72 h | Potency, µM (top dose mostly 46.1 µM), actives largely listed as cytotoxic | 1.4% of 400,000 active; also: % is scaled to controls: 0 for no effect and ±100 for the full control effect; nearly all actives have a fitted effect of over 60% in size
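Parental KB-3-1 viability, qHTS format: 72 h compound exposure, 37 °C; CellTiter-Glo; media-only wells and DMSO plates as controls; concentration-effect fits on corrected data.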
ELG1 repair inh: inhibitors of ELG1-dependent DNA repair in HEK293T cells; HEK293T ELG1-luciferase reporter, luminescence, 16 h; DNA damage induced by 5-fluorouridine; Potency, µM (doses to about 46.1 µM), without a hit: at the top dose activity change, negative = inhibition, actives largely listed as inhibitors; 2.3% of 330,000 active; AID 504467; also: % is scaled to controls: 0 for no effect and ±100 for the full control effect; nearly all actives have a fitted effect of over 55% in size
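Cells (2,000 per well) received 5-fluorouridine plus test compound or DMSO and were incubated 16 hr at 37 °C, 5% CO2. Luciferase activity was read by luminescence 30 min after ONE-Glo addition; signal suppression marked inhibition of damage-induced ELG1 function.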
SW480 rereplic: induces DNA re-replication in SW480 colon adenocarcinoma cells; SW480 DNA re-replication, Hoechst DNA content imaging, 48 h; Potency, µM (titrated, usually from 46.1 µM), for the others: at the top dose re-replication activation, hits mostly activators; 1.8% of 340,000 active; also: % of control where 0% means no effect; nearly all actives have a fitted effect of over 55% in size
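Hoechst fluorescence of nuclei (405 nm excitation, 500-530 nm emission) measured by plate-scanning imager after 48 hr compound exposure at 37 C; re-replication scored as increased number of nuclei with elevated intensity.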
MCF10A rerep: inducers of DNA re-replication in MCF 10A breast cells | MCF 10A DNA re-replication, Hoechst nuclear intensity, 48 h | Potency, µM (highest dose often 46.1 µM), without a hit: at the highest dose activity, positive = re-replication, most hits filed as activators | 2.9% of 350,000 active | AID 624296; also: % of control where 0% means no effect; nearly all actives have a fitted effect of over 50% in size
An asterisk follows results filed as active; [ ] = another dose, or the depositor's remark. Calls follow the shape of the dose curve; as a rule, active = well fitted curve in the direction sought with a large enough effect; inconclusive = small, poorly fitted or top-dose-only effect, or another doubt; inactive = no such curve, though single readings can be large; an effect the other way counts as inactive or inconclusive. Potency is read from the fitted curve at half-maximal effect.

For CC(=O)Nc1ccc(Nc2c(CCC(C)C)c(C)c(C#N)c3nc4ccccc4n23)cc1 the results were KB-V1 cytotox inactive and KB-3-1 tox inconclusive.
Cc1ccc(NC(=O)/C=C\C(=O)O)c([N+](=O)[O-])c1 was read as KB-V1 cytotox inactive, KB-3-1 tox inactive, ELG1 repair inh 21%, SW480 rereplic -7% and MCF10A rerep -5%.
For Cc1ccc(/C=N/NC(=O)CSc2nc3ccccc3c(=O)n2-c2ccccc2C)s1 the results were KB-V1 cytotox 10µM*, KB-3-1 tox inconclusive, ELG1 repair inh inconclusive, SW480 rereplic 0.52µM* and MCF10A rerep -35%.
Screening Cc1ccc(C(C(=O)NCc2ccco2)N(C(=O)CNC(=O)c2cccs2)c2c(C)cc(C)cc2C)cc1 (stereo not drawn) returned KB-V1 cytotox inconclusive, KB-3-1 tox inactive, ELG1 repair inh 18%, SW480 rereplic 1% and MCF10A rerep 5%.
`CCOC(=O)c1c(C=O)c(C)n(Cc2ccccc2)c1C` gave KB-V1 cytotox inactive, KB-3-1 tox inactive, ELG1 repair inh -16%, SW480 rereplic -5% and MCF10A rerep 4%.
COc1cnc(-c2ccccn2)nc1Oc1cccc(Cl)c1 was read as KB-V1 cytotox 6.5µM*, KB-3-1 tox inactive, ELG1 repair inh inconclusive, SW480 rereplic 3% and MCF10A rerep 1%.
`CCOc1ccc(NC(=O)C2CCCN(S(=O)(=O)c3ccc(Br)s3)C2)cc1` (stereo not drawn) gave KB-V1 cytotox inactive and KB-3-1 tox inactive.
`CCC(Sc1nnnn1-c1ccccc1)C(=O)NC(C)c1ccccc1` (stereo not drawn) gave KB-V1 cytotox 5.8µM*, KB-3-1 tox inactive, ELG1 repair inh -5%, SW480 rereplic -2% and MCF10A rerep -5%.
Cc1ccc(C)c(C(=O)COC(=O)c2ccccc2N2C(=O)C3C4CCC(C4)C3C2=O)c1 (stereo not drawn) was read as KB-V1 cytotox 4.1µM*, KB-3-1 tox inactive, ELG1 repair inh -16%, SW480 rereplic -1% and MCF10A rerep 0%.
CN(Cc1nc2ccccc2c(=O)[nH]1)Cc1nc2ccsc2c(=O)[nH]1 was read as KB-V1 cytotox inactive, KB-3-1 tox inactive, ELG1 repair inh inconclusive, SW480 rereplic 21µM* and MCF10A rerep 1%.
For COc1ccc(C2CC(=O)N(C)c3ccccc3S2)cc1OC (stereo not drawn) the results were KB-V1 cytotox inconclusive, KB-3-1 tox inactive, ELG1 repair inh inconclusive, SW480 rereplic -1% and MCF10A rerep inconclusive.
For CC(C)=CCN1CCN(Cc2nc(-c3ccc(F)cc3)cs2)CC1CCO (stereo not drawn) the results were KB-V1 cytotox inconclusive, KB-3-1 tox inactive, ELG1 repair inh -16%, SW480 rereplic 19% and MCF10A rerep inconclusive.
`N#Cc1ccc(CSc2nnc(-c3ccncc3)n2CCc2ccccc2)cc1` gave KB-V1 cytotox inconclusive, KB-3-1 tox inconclusive, ELG1 repair inh 23µM*, SW480 rereplic 10% and MCF10A rerep 8%.
For CCc1cc(Cn2nc(-c3ccccc3)cc2C(=O)NCc2cccc(Br)c2)on1 the results were KB-V1 cytotox 23µM*, KB-3-1 tox inconclusive, ELG1 repair inh inconclusive, SW480 rereplic 13% and MCF10A rerep inconclusive.
Screening CCCCn1c(NCc2cc(C)ccc2O)nc2ccccc21 returned KB-V1 cytotox inactive and KB-3-1 tox inactive.
`COc1cc(/C=N/NC2=NCCCCC2)ccc1O` gave KB-V1 cytotox inactive, KB-3-1 tox inactive, ELG1 repair inh 3%, SW480 rereplic -6% and MCF10A rerep -5%.
Screening CCN(CC(=O)Nc1sc2c(c1C#N)CCCC2)Cc1nc2ccccc2c(=O)[nH]1 returned KB-V1 cytotox inconclusive, KB-3-1 tox inactive, ELG1 repair inh 15µM*, SW480 rereplic -1% and MCF10A rerep 3%.
Cc1ccc(CN(C)C(=O)CSc2nnc3n2CCCCC3)c(C)c1 was read as KB-V1 cytotox 15µM*, KB-3-1 tox inactive, ELG1 repair inh 2%, SW480 rereplic -2% and MCF10A rerep 11%.
COc1ccc(CCCN2CCC(CN3CCNC(=O)C3=O)CC2)cc1OC was read as KB-V1 cytotox inactive, KB-3-1 tox inactive, SW480 rereplic 11% and MCF10A rerep -43%.
`CCc1noc(C)c1C(=O)Nc1ccc(C)c(S(=O)(=O)N2CCCCCC2)c1` gave KB-V1 cytotox 7.3µM*, KB-3-1 tox inactive, ELG1 repair inh inconclusive, SW480 rereplic 14% and MCF10A rerep 11%.
COc1cc(NC(=O)c2cnc3c(-c4ccc(F)cc4)c(C)nn3c2C)cc(OC)c1 was read as KB-V1 cytotox inactive and KB-3-1 tox inactive.
For COc1ccc2nc(NC(=O)c3sc4nc(C)cc(C)c4c3N)sc2c1 the results were KB-V1 cytotox inactive, KB-3-1 tox inactive, ELG1 repair inh inconclusive, SW480 rereplic inconclusive and MCF10A rerep inconclusive.
`CCC(C)n1c(=N)c(C(=O)NC2CCCC2)cc2c(=O)n3ccccc3nc21` (stereo not drawn) gave KB-V1 cytotox inactive and KB-3-1 tox inactive.
`Cc1ccc(NC(=O)c2cc(S(=O)(=O)NCCC3=CCCCC3)ccc2F)cc1` gave KB-V1 cytotox 2.3µM*, KB-3-1 tox inconclusive, ELG1 repair inh -5%, SW480 rereplic 25% and MCF10A rerep inconclusive.
`CC(C)c1ccc(NC(=O)C2Cc3c(-c4ccc(Cl)cc4)ccnc3O2)cc1` (stereo not drawn) gave KB-V1 cytotox inactive and KB-3-1 tox inactive.
Cn1c(C(c2cc3ccccc3n2C)c2cc3ccccc3n2C)cc2ccccc21 was read as KB-V1 cytotox inconclusive and KB-3-1 tox 18µM*.
`OCCNCc1cc(Br)ccc1OCc1ccc(F)cc1` gave KB-V1 cytotox inactive, KB-3-1 tox inactive, ELG1 repair inh -25%, SW480 rereplic -13% and MCF10A rerep 0%.
For O=C(NCCc1csc(-c2ccc(C(F)(F)F)cc2)n1)c1ccc(F)c(F)c1 the results were KB-V1 cytotox 13µM* and KB-3-1 tox 23µM*.
`c1nc(N2CCC(N3CCCC3)CC2)c2cc(-c3ccc4c(c3)OCO4)ccc2n1` gave KB-V1 cytotox inactive and KB-3-1 tox inactive.
COc1ccc(S(=O)(=O)N2CCOC23CCN(S(=O)(=O)c2ccccc2)CC3)cc1 was read as KB-V1 cytotox inactive, KB-3-1 tox inactive, ELG1 repair inh 12%, SW480 rereplic 7.3µM* and MCF10A rerep 6%.
